This note sets out measurements from ChEMBL document CHEMBL4513146, “CO-ADD screening of Karazin Kharkiv National University (Ukraine) compounds”.

Entries with a potency or affinity are not part of this list.

The test system of the assay is Cryptococcus neoformans. As to conditions: Concentration 32 ug.mL-1; ASSAY_TEST Inhibition of Fungal Growth; detection method Resazurin; Absorption (OD600-OD570); plate type 384well; NBS; CORNING #3640.
The Inhibition is the relative decrease from the control value, in per cent. Turning to `CCc1ccccc1Sc1nccn2c(=O)n(CC(=O)Nc3ccc(C)cc3)nc12`, the Inhibition was -9.26%.
`Cc1ccc(Nc2cc(C)n3c(=O)n(CCOc4ccc(F)cc4)nc3n2)cc1`: the Inhibition was -10.19%.
For `COc1ccc(OC)c(NC(=O)Cn2nc3c(SCc4ccc(Cl)cc4)nccn3c2=O)c1`, the Inhibition was -18.91%.
Take `COc1cccc(-n2ccn3c(SCC(=O)Nc4ccc(F)cc4F)nnc3c2=O)c1`: the Inhibition is reported as -12.76%.
In the case of `COc1ccccc1Cn1c(=O)c2sccc2n2c(=O)n(Cc3cccc(C)c3)nc12`, the Inhibition is recorded as -25.61%.
In the case of `CSc1ccc(-c2noc(Cn3nc4ccc(-c5ccccc5)nn4c3=O)n2)cc1`, the Inhibition is given as -6.64%.
Turning to `O=C(Cn1nc2ccc(C(=O)NCc3ccccc3)cn2c1=O)Nc1ccc2c(c1)OCO2`, the Inhibition is on record as -36.87%.
The result for `Cc1ccc(-c2noc(Cn3nc4ccc(-c5ccccc5)nn4c3=O)n2)cc1` reads -15.81%; that for `O=C(Cn1nc2c(N3CCOCC3)nc3ccccc3n2c1=O)NCc1ccccc1Cl`, -3.24%; that for `O=C(CSc1nnc2c3cc(-c4ccccc4)nn3ccn12)NCc1ccccc1Cl`, -17.16%.
Take `COc1ccc(NC(=O)c2ccc3nn(CC(=O)Nc4ccc(C)c(F)c4)c(=O)n3c2)cc1`: the Inhibition is given as -14.12%.
As for `Cc1cccc(Oc2nccn3c(=O)n(CC(=O)NCCCc4ccccc4)nc23)c1C`, the Inhibition is listed as -6.84%.
The result for `Cc1ccc(NC(=O)Cn2nc3ccc(SC(C)C)nn3c2=O)c(C)c1` reads -5.46%.
On to `Cc1ccc(-c2ccc3nn(CC(=O)Nc4ccc(Cl)cc4)c(=O)n3n2)cc1C`, for which the Inhibition is -13.82%.
The result for `Cc1ccc(Oc2nccn3c(=O)n(CC(=O)Nc4ccc(Br)cc4F)nc23)cc1` reads -6.11%; that for `COc1cccc(Oc2nccn3c(=O)n(CC(=O)NCc4ccc(SC)cc4)nc23)c1`, -5.89%; that for `CCc1nnc2c(S(=O)(=O)N(Cc3cccc(F)c3)c3ccc(F)cc3)cccn12`, -2.23%.
As to `Cc1nnc2c(SCC(=O)Nc3cccc(Br)c3)nc3ccccc3n12`, the Inhibition is on record as -3.71%.
With `CCCCc1ccc(NC(=O)Cn2nc3c(Sc4ccccc4CC)nccn3c2=O)cc1`, the Inhibition is reported as -8.24%.
The result for `CCCNC(=O)Cn1nc2cc(C)nc(Nc3cc(C)cc(C)c3)n2c1=O` reads -9.02%; that for `COc1cccc(Oc2nccn3c(=O)n(CC(=O)Nc4cc(F)ccc4F)nc23)c1`, -8.45%.
On to `COc1ccc(Cl)cc1NC(=O)CSc1nnc2c(=O)n(-c3ccccc3)ccn12`, for which the Inhibition is given as -20.14%.
The figure for `Cc1ccc(-n2ccn3c(SCC(=O)Nc4ccc5c(c4)OCCO5)nnc3c2=O)cc1C` is -6.74%; for `Cc1ccc(Cl)cc1NC(=O)CSc1nc2ccccc2n2c(C)nnc12` it is -21.14%; for `Cc1ccc(C)c(NC(=O)Cn2nc3c(SCc4ccc(Cl)cc4)nccn3c2=O)c1` it is -22.73%.
On to `O=S(=O)(c1ccc2nncn2c1)N(Cc1ccccc1F)c1cccc(F)c1`, for which the Inhibition is -8.33%.
`CC(C)CCNC(=O)Cn1nc2n(CC(C)C)c(=O)c3sccc3n2c1=O`: the Inhibition is reported as -16.87%.
Turning to `Cc1ccc(NC(=O)Cn2nc3cc(C)nc(Nc4ccc(F)cc4)n3c2=O)cc1`, the Inhibition is listed as -24.95%.
On to `COc1cccc(CN(c2cc(C)cc(C)c2)S(=O)(=O)c2cccn3c(C)nnc23)c1`, for which the Inhibition is recorded as -6.64%.
Regarding `Cc1ccc(S(=O)(=O)Nc2ccc3nnc(-c4ccccc4)n3n2)cc1C`, the Inhibition was -4.99%.
Turning to `CC(C)(C)OC(=O)CN(c1ccc2c(c1)OCCO2)S(=O)(=O)c1ccc2nncn2c1`, the Inhibition is reported as -8.21%.
`CCOC(=O)c1ccc(NC(=O)Cn2nc3c4cc(-c5ccc(C)c(C)c5)nn4ccn3c2=O)cc1`: the Inhibition was -10.15%.
For `CCC(Sc1nnc2c(=O)n(-c3cccc(OC)c3)ccn12)C(=O)Nc1ccccc1C` (centres undefined), the Inhibition is -7.71%.
As for `O=C(Cn1nc2c(Sc3cccc(F)c3)nccn2c1=O)N1CCN(c2ccccc2)CC1`, the Inhibition is reported as -2.85%.
The result for `Cc1nnc2ccc(S(=O)(=O)N(Cc3cccc(F)c3)c3cc(F)cc(F)c3)cn12` reads -12.8%; that for `Cc1cc(C)c(NC(=O)Cn2nc3c4cc(-c5ccc(C)c(C)c5)nn4ccn3c2=O)c(C)c1`, -17.51%; that for `CCCCc1ccc(NC(=O)Cn2nc3ccc(-c4ccc(C)c(C)c4)nn3c2=O)cc1`, -8.31%.
On to `COc1ccc(C)cc1NC(=O)Cn1nc2ccc(SCc3ccc(Cl)cc3)nn2c1=O`, for which the Inhibition was -20.73%.
On to `Cc1nnc2c(=O)n(CC(=O)Nc3ccc(F)cc3F)c3ccccc3n12`, for which the Inhibition is listed as -30.11%.
